HT1080 IDH1KD tx = toxicity to HT-1080 IDH1 knockdown cells (counter line) | HT-1080 IDH1 knockdown viability, ATP luminescence, 48 h | Potency, µM (top dose mostly 46.1 µM), inactives show at the top dose activity, negative = toxicity, actives largely listed as cytotoxic | actives 2% (n = 360,000) | AID 686971;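 note: 0% = DMSO wells and -100% = cell-free medium wells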
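In this qHTS, HT-1080 cells depleted of IDH1 are exposed for 48 h at 37 °C to compound titrations. Toxicity is scored from CellTiter-Glo luminescence, with DMSO as full viability and medium alone as none.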
TGFb inhibitor = TGF-b pathway inhibition; HepG2 CAGA-GFP TGF-b/SMAD3 reporter, GFP fluorescence, 18 h; TGF-beta stimulated, 500 pg/mL final; Potency, µM (doses to about 46.1 µM), without a hit: at the top dose activity, negative = inhibition, usual class: inhibitors; actives 1.2% (n = 410,000); note: % is set by controls: 0 for no effect and ±100 for the full control effect; nearly all actives have a fitted effect of over 65% in size
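TGF-beta reporter screen: HEPG2 CAGA-GFP, 1% FBS, 500 pg/mL TGF-beta final, 18 h; per-cell GFP summed per well; curves fitted and categorized by class.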
HT1080NT lethal = kills 2HG-producing HT-1080-NT fibrosarcoma cells | HT-1080-NT fibrosarcoma viability, CellTiter-Glo ATP luminescence, 48 h | Potency, µM (highest dose often 46.1 µM), without a hit: top-dose activity, negative = less viability, most hits filed as cytotoxic | actives 1.6% (n = 360,000);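 note: NT is the 2HG producing partner of a matched IDH1 knockdown line; 0% = DMSO-treated cells and -100% = media-only wells without cells; nearly all actives have a fitted effect of over 55% in size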
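750 cells/well, RPMI + 5% FBS; 2 h settle, compound pin-transfer, 48 h at 37 degrees C. CellTiter-Glo 10 min RT, luminescence. Normalized to DMSO and media-only wells.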
ATXN2 expr inh = inhibitors of ATXN2 expression; actives 0.72% (n = 360,000); AID 1745845; HEK-293 ATXN2-luciferase reporter, luminescence, 24 h; Potency, µM (top dose mostly 57 µM), for the others: at the highest dose activity change, negative = inhibition, usual class: inhibitors; note: % is set by controls: 0 for no effect and ±100 for the full control effect; nearly all actives have a fitted effect of over 55% in size
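qHTS (up to 57 uM final) was run with 24 h compound exposure of reporter cells at 37 °C. Each well was multiplexed: SteadyGlo luminescence measured ATXN2-luciferase expression after a fluorogenic Gly-Phe-AFC viability readout (25 uM final).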
ATXN viability = viability counter-screen for ATXN expression inhibitors. Potency, µM (doses to about 56.7 µM), hits mostly cytotoxic. actives 0.49% (n = 400,000). S2 cells (HEK-293 line with an ATXN2-luciferase reporter) viability, CellTiter-Fluor protease fluorescence, 24 h; note: nearly all actives have a fitted effect of over 40% in size
HepG2 viability = counter-screen for TGF-b inhibitors: cytotoxicity in HepG2 cells; actives 0.76% (n = 410,000); Potency, µM (series often up to 46.1 µM), inactives show top-dose activity change, negative = cytotoxicity, actives largely listed as cytotoxic; HepG2 CAGA-GFP viability, ATP luminescence, 18 h; AID 588856
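CellTiter-Glo luminescence gave cytotoxicity after 18 hours at 37 degrees C. The cells were HepG2 CAGA-GFP in 1% FBS DMEM, stimulated with 500 pg/mL TGF-beta after compound addition. %Activity was normalised to no-cell wells (complete cell-killing) and DMSO (no toxicity), and curves were fitted and classified.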
* marks the source's active call; other numbers are inactive results; i = inactive; ? = inconclusive; · = not tested or not shown; [ ] = dose if it differs, or a comment. Compounds with a hit are over-represented: about 3.8% of the library has one in this group of screens. Calls come from the whole dose curve; as a rule, active = well fitted curve in the direction sought with a large enough effect; inconclusive = small, poorly fitted or top-dose-only effect, or another doubt; inactive = no such curve, though single readings can be large; an effect the other way counts as inactive or inconclusive. Potency is the fitted concentration of half-maximal effect.

SMILES	HT1080 IDH1KD tx	TGFb inhibitor	HT1080NT lethal	ATXN2 expr inh	ATXN viability	HepG2 viability
COc1ccc(NC(=O)CCSc2nc(-c3ccco3)cc(C(F)(F)F)n2)cc1OC	·	-3.8%	·	8.5%	i	-10.7%
O=C(N/N=C/c1cn(-c2ccccc2)nc1-c1cccs1)c1ccncc1	-13.9%	-3.8%	2.1%	-7.5%	?	-12.2%
c1ccc(COc2ccc(OCCCNC3CCCC3)cc2)cc1	?	?	23.1µM*	1.8%	i	-67.9%
Cc1ccccc1-n1c(C)nnc1SC(C)C(=O)NCc1ccco1 (stereo not drawn)	·	20.4%	·	·	·	4.0%
C=CCc1cccc(/C=N/NC(=O)CNc2ccccc2)c1O	18.4µM*	?	?	17.8µM*	?	-51.4%
CCc1cc(=O)oc2cc3occ(C)c3cc12	5.4%	-1.1%	6.1%	3.6%	i	-19.3%
Cc1ccccc1N1CCN(CCc2nnc3n2CCCC3)CC1	·	·	·	8.5%	i	·
O=C(c1cc2ccccc2[nH]1)c1cc2cc(O)ccc2[nH]1	·	?	·	·	·	-50.7%
Cc1cc(C)cc(NC2=NCC(=O)N2Cc2ccccc2)c1	-6.6%	-0.1%	-13.0%	8.2%	i	3.6%
CCC(c1nnnn1Cc1ccco1)N(CCc1ccccc1)Cc1cc2cc(C)ccc2[nH]c1=O (stereo not drawn)	?	?	-27.2%	?	·	4.6%
CN[C@@H]1[C@@H](O[C@H]2O[C@H](CO)[C@@H](N)[C@H](O)[C@H]2O)O[C@H]2C[C@@H](N)[C@@H](O[C@H]3[C@H](O)[C@@H](O)[C@H](N)C[C@@H]3N)O[C@@H]2[C@@H]1O	·	·	·	·	i	·
N#C/C(=C\c1cccc(NC(=O)c2ccccc2Cl)c1)C(=O)NCCc1ccccc1	?	?	?	-37.3%	i	11.2µM*
COc1cc(=O)n2c(c1C(=O)N(C)Cc1nccs1)CCN(Cc1cc3ccccc3s1)CC2	·	·	·	·	i	·
CC(C)C(N)c1csc(NC(=O)Nc2cccc(C(F)(F)F)c2)n1 (stereo not drawn)	23.1µM*	?	20.6µM*	?	·	-98.6%
CC1=C(CC(=O)c2ccc(Cl)cc2)C(=O)c2ccccc2C1=O	11.2µM*	12.6µM*	?	65.6%	i	12.6µM*
COc1ccc(C2C(=O)N(C3CCC(C)CC3)CC(=O)N2CCC2=CCCCC2)cc1OC (stereo not drawn)	·	-0.1%	·	·	·	-14.6%
Nc1[nH]n(-c2ccccc2)c(=O)c1N=Nc1ccc2c(c1)OCO2	?	-23.3%	-20.3%	·	?	-22.2%
CSc1ccccc1CNc1nc(NCC2CC2)nc2ccsc12	20.6µM*	15.8µM*	18.4µM*	?	14.1µM*	11.2µM*
Cc1ccc2occ(CC(=O)Nc3ccc(Cl)c(C(F)(F)F)c3)c2c1	·	?	·	25.1µM*	?	12.6µM*
CCC(=O)N1CCc2cc(Br)cc(S(=O)(=O)N(CC)Cc3ccccc3)c21	·	?	·	4.9%	i	-5.7%
O=C(Nc1ccc(S(=O)(=O)N2C[C@@H]3C[C@@H](C2)c2cccc(=O)n2C3)cc1)c1ccc(F)cc1	-0.3%	-5.9%	12.8%	1.4%	i	-4.1%
Fc1ccc(/C=C/c2ccc3ccccc3n2)cc1	·	?	·	·	·	-30.4%
COc1cc(=O)n2c(c1C(=O)NC(C)c1ccco1)CCN(Cc1cc(C)ccc1C)CC2 (stereo not drawn)	·	·	·	·	i	·
COc1ccc(CNC(=O)c2oc3c(c2C)-c2nn(Cc4ccc(Cl)cc4)cc2CC3)cc1	·	-11.2%	·	·	·	-15.1%
Cc1ccc(S(=O)(=O)N2CCN(c3nc(-c4cscn4)nc4ccccc34)CC2)cc1	1.3%	·	-16.0%	·	·	·
SMILES	HT1080 IDH1KD tx	TGFb inhibitor	HT1080NT lethal	ATXN2 expr inh	ATXN viability	HepG2 viability
O=c1[nH]c2ccccc2c2oc(CCl)nc12	14.6µM*	?	5.8µM*	-22.0%	i	-94.9%
Cc1nc2c(C(=O)NCCc3ccc(Cl)cc3)c[nH]n2c(=O)c1Cc1ccccc1F	·	12.6µM*	·	-12.1%	i	15.8µM*
Cc1ccc(C(=O)CCS(=O)(=O)c2ccc(Br)cc2)cc1	2.5%	?	4.8%	-3.0%	i	-78.9%
CC(C)N(C(=O)[C@H]1C[C@H](CC(=O)NCC23CC4CC(CC(C4)C2)C3)C(=O)N2CCc3c([nH]c4cc(CCC(=O)N(C)C)ccc34)[C@]12C)C(C)C	9.9%	?	6.5%	?	25.1µM*	-72.5%
CCC(=O)NC(c1cccs1)c1ccc2cccnc2c1O (stereo not drawn)	?	1µM*	?	·	?	0.8%
COc1ccc(/C=C(/C(=O)c2cccs2)N2C=CC=CC2=C(C#N)C#N)cc1	?	?	?	·	?	11.2µM*
Cc1ccc(OCCn2cc(/C=N/NC(=O)c3ccncc3)c3ccccc32)cc1	?	?	-29.2%	?	·	-29.4%
COc1ccc(-[n+]2c(C)cc(/C=C3\Sc4ccccc4N3C)cc2C)cc1	2.31µM*	101.5%	4.11µM*	?	?	-73.5%
Cn1nnnc1Sc1c(Cl)cccc1[N+](=O)[O-]	-14.9%	-21.1%	-1.4%	3.6%[11.3 µM]	i	2.1%
COc1ccccc1-c1cn[nH]c1-c1ccc(OCc2ccc([N+](=O)[O-])cc2)cc1O	-28.4%	?	?	3.5%	i	-48.0%
CC(=O)NC(C)c1cc(Cl)c2cccnc2c1O (stereo not drawn)	·	7.08µM*	·	7.94µM*	6.31µM*	8.91µM*
CCc1ccc(CN(Cc2ccco2)c2cnc(S(C)(=O)=O)nc2C(=O)Nc2ccccc2Cl)cc1	·	7.94µM*	·	15.6%	i	-23.8%
COc1cccc(NC(=O)CC(C)S(=O)(=O)c2ccc3c(c2)NC(=O)CO3)c1 (stereo not drawn)	·	14.1%	·	-1.9%	i	-3.0%
Cc1ccc2c(c1)c(C)c(C)n2CC(O)Cn1nc(C)c(Br)c1C (stereo not drawn)	?	?	16.4µM*	?	?	15.8µM*
C(=N\Nc1nc2ccccc2s1)/c1ccccn1	6.51µM*	3.55µM*	?	?	?	6.31µM*
C#CCOCCOCCOCCNc1nc(N2CCN(C(=O)CCCCCCCCCCNC(=O)Cn3cc(CCCCCN)nn3)CC2)nc(N2CCN(C(=O)CCCCCCCCCCNC(=O)[C@H]([C@@H](C)CC)n3cc(CCCCCN)nn3)CC2)n1	?	?	?	?	22.4µM*	-115.5%
CC(=O)Nc1ccc(S(=O)(=O)NC2=C(N3CCN(C)CC3)C(=O)c3ccccc3C2=O)cc1	0.4%	?	-7.1%	·	14.1µM*	-60.8%
COc1ccc(CNc2ccc3c(c2)ncn3C)cc1OC	16.4µM*	0.0%	16.4µM*	-0.7%	i	-3.2%
CN(C)CCCNc1cc(C(C)(C)C)nc2c(-c3ccc(Cl)cc3)cnn12	11.6µM*	22.4µM*	18.4µM*	?	·	-103.1%
COc1cccc(C2=NC(C)(C)NC(c3ccccc3O)C2)c1 (stereo not drawn)	-5.2%	?	-0.4%	29.2%	i	17.8µM*
COc1ccc(C2NCCc3c2[nH]c2ccccc32)cc1COc1ccc(F)cc1 (stereo not drawn)	?	?	?	28.2µM*	31.6µM*	11.2µM*
COc1ccc(S(=O)(=O)CCC(=O)NCCc2ccc(Cl)cc2)cc1	-10.8%	?	-0.2%[9.24 µM]	-9.3%	i	12.6µM*
CN(C)N=Nc1ccc(/C=C2\C=Cc3ccccc32)cc1	·	-2.7%	·	·	·	4.2%
